Of roughly 7,900 targets only a part is listed; those with a hit were picked by preference. About 0.6% of all pairs of compound and target were hits. Unmarked numbers belong to inactive results.
Assays:
Assay in all cases: log2 fold change, soluble protein after heating vs DMSO (PISA); higher = thermal stabilisation; K562 cells, 10 uM, 30 min; active = over 0.2 and 3.5 SD of the protein, either way, in both replicates (recomputed)
[1] = compound: CC[C@@H]1C(=O)N(C)c2cnc(Nc3ccc(C(=O)NC4CCN(C)CC4)cc3OC)nc2N1C1CCCC1
Summary of the method: (§1)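 Quantification of soluble protein used TMTpro 16plex LC-MS/MS, with channel sums equalised. Samples were the supernatant after 21,000xg for 90 min of pooled aliquots from K562 cells (2×10^6 cells/mL) treated with 10 μM compound for 30 min, heated for 3 min over 48°C-58°C, and extracted in PBS with 0.5% NP-40 at 4°C. Values, from duplicates, describe thermal stability against control samples on a log2 fold-change scale.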

volasertib = compound: CC[C@@H]1C(=O)N(C)c2cnc(Nc3ccc(C(=O)N[C@H]4CC[C@H](N5CCN(CC6CC6)CC5)CC4)cc3OC)nc2N1C(C)C [volasertib]
Summary of the method: as §1

[2] = compound: CC[C@H](C)N1C=C(C2=C(C=C(C=C21)C3=CN=C(C=C3)N4CCNCC4)C(=O)NCC5=C(C=C(NC5=O)C)C)C
Summary of the method: as §1

epoxomicin = compound: CC[C@H](C)[C@@H](C(=O)N[C@@H]([C@@H](C)O)C(=O)N[C@@H](CC(C)C)C(=O)[C@]1(CO1)C)NC(=O)[C@H]([C@@H](C)CC)N(C)C(=O)C [epoxomicin]
Summary of the method: as §1

[3] = compound: CCn1c(C(=O)N(C2CC2)C2CC2)cc2c3c(ncn3C)c(Nc3cc(C)n(C)n3)nc21
Summary of the method: as §1

[4] = compound: CCn1cc(-c2ccnc3[nH]c(-c4cccc(CN(C)C)c4)cc23)c(-c2ccc(NC(=O)N(C)C)cc2)n1
Summary of the method: as §1

[5] = compound: CN(C)CC(=O)Nc1ccc2[nH]c(=O)c3ccccc3c2c1
Summary of the method: as §1

rosiglitazone = compound: CN(CCOC1=CC=C(C=C1)C[C@H]2C(=O)NC(=O)S2)C3=CC=CC=N3 (racemic) [rosiglitazone]
Summary of the method: as §1

[6] = compound: CN1C2=C(C3=C1C(=O)N(N=C3)CC4=CC(=CC=C4)N)SC(=C2)S(=O)C
Summary of the method: as §1

[7] = compound: CN1CCC(CNc2ccc3ncc(-c4cccc(OC(F)(F)F)c4)n3n2)CC1
Summary of the method: as §1

saracatinib = compound: CN1CCN(CCOc2cc(OC3CCOCC3)c3c(Nc4c(Cl)ccc5c4OCO5)ncnc3c2)CC1 [saracatinib]
Summary of the method: as §1

sotrastaurin = compound: CN1CCN(c2nc(C3=C(c4c[nH]c5ccccc45)C(=O)NC3=O)c3ccccc3n2)CC1 [sotrastaurin]
Summary of the method: as §1

alvocidib = compound: CN1CC[C@H](c2c(O)cc(O)c3c(=O)cc(-c4ccccc4Cl)oc23)[C@H](O)C1 [alvocidib]
Summary of the method: as §1

Tubastatin A = compound: CN1CCc2c(c3ccccc3n2Cc2ccc(C(=O)NO)cc2)C1 [Tubastatin A]
Summary of the method: as §1

[8] = compound: CNC(=O)C1=CC=CC=C1NC2=NC(=NC=C2Cl)NC3=C(C=C(C=C3)N4CCOCC4)OC
Summary of the method: as §1

defactinib = compound: CNC(=O)c1ccc(Nc2ncc(C(F)(F)F)c(NCc3nccnc3N(C)S(C)(=O)=O)n2)cc1 [defactinib]
Summary of the method: as §1

rucaparib = compound: CNCc1ccc(-c2[nH]c3cc(F)cc4c3c2CCNC4=O)cc1 [rucaparib]
Summary of the method: as §1

[9] = compound: CNc1nc(-c2ccc3c(N)n[nH]c3c2)cc(N2C[C@@H](C(=O)NC3CCCCC3)CC[C@H]2C)n1
Summary of the method: as §1

encorafenib = compound: COC(=O)N[C@@H](C)CNc1nccc(-c2cn(C(C)C)nc2-c2cc(Cl)cc(NS(C)(=O)=O)c2F)n1 [encorafenib]
Summary of the method: as §1

[10] = compound: COC(=O)[C@H](CCSC)NC(=O)C1=C(C=C(C=C1)NC[C@H](CS)N)C2=CC=CC=C2
Summary of the method: as §1

Sequence of UniProt Q9UK59 (Q9UK59 whole entry, looked up): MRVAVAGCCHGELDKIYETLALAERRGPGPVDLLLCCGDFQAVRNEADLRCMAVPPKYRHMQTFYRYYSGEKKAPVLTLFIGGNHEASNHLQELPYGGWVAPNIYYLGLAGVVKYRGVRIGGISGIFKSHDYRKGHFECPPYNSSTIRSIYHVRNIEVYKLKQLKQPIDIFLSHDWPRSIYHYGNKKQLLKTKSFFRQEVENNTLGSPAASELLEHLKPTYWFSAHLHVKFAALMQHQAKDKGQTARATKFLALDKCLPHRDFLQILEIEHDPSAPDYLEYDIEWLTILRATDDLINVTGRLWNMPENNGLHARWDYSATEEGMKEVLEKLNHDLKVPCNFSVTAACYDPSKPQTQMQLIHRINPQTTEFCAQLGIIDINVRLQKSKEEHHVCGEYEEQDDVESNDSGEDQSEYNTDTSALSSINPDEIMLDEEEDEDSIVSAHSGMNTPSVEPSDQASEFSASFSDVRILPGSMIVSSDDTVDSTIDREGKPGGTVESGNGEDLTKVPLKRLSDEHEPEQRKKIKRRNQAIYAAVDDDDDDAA
Sequence of UniProt P39656 (P39656 whole entry, looked up): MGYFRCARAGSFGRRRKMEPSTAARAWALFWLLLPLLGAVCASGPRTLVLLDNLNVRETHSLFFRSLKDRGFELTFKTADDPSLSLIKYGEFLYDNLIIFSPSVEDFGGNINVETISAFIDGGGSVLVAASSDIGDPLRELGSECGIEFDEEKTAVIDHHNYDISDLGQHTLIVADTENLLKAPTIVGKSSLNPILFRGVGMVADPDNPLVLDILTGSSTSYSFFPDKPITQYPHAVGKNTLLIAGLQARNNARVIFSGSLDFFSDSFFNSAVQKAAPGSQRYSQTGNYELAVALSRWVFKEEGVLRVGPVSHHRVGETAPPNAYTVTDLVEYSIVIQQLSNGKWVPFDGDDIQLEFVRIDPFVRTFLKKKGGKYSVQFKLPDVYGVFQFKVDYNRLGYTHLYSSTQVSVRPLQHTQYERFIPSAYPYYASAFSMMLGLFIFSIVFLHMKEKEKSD
Sequence of UniProt P17844 (P17844 whole entry, looked up): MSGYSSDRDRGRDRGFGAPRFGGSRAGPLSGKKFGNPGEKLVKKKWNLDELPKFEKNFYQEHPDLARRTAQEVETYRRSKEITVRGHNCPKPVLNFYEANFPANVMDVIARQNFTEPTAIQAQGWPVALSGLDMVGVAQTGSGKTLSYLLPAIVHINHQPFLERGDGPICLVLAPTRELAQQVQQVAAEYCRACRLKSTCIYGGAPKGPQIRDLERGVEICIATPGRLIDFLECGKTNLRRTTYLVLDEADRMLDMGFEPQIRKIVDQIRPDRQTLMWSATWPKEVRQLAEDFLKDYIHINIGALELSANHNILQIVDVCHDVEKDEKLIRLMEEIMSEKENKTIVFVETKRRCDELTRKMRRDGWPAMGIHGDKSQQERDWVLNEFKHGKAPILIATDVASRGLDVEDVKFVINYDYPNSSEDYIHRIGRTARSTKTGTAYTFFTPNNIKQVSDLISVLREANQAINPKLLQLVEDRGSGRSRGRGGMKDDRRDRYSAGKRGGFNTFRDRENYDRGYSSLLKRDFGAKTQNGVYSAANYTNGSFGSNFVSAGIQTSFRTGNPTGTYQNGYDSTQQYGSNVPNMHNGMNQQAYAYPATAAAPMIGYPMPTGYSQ
Sequence of UniProt P13498 (P13498 whole entry, looked up): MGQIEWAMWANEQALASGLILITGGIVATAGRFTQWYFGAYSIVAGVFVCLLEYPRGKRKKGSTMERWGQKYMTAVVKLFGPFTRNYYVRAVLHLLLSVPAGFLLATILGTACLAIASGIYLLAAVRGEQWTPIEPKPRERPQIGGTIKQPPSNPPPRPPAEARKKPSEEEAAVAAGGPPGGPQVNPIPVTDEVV
Sequence of UniProt Q9NQI0 (Q9NQI0 whole entry, looked up): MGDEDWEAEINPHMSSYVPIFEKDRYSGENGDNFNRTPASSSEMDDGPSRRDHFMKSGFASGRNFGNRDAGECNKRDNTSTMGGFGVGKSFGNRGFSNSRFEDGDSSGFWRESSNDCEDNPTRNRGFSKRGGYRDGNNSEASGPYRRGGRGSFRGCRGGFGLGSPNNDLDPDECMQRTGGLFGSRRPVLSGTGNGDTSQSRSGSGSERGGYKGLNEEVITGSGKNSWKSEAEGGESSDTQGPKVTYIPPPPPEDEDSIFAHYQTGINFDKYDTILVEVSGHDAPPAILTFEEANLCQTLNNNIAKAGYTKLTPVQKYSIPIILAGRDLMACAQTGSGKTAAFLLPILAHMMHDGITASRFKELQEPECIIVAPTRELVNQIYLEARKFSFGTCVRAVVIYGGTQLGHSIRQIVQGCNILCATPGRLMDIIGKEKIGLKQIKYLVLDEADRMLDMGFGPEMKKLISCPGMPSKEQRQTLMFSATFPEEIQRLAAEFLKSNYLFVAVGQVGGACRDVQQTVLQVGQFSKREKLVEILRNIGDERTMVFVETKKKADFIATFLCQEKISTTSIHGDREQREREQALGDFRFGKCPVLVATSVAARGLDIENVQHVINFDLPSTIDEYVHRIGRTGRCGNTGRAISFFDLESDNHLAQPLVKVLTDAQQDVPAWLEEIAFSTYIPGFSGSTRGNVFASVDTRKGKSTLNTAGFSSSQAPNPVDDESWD
Sequence of UniProt Q96G46 (Q96G46 whole entry, looked up): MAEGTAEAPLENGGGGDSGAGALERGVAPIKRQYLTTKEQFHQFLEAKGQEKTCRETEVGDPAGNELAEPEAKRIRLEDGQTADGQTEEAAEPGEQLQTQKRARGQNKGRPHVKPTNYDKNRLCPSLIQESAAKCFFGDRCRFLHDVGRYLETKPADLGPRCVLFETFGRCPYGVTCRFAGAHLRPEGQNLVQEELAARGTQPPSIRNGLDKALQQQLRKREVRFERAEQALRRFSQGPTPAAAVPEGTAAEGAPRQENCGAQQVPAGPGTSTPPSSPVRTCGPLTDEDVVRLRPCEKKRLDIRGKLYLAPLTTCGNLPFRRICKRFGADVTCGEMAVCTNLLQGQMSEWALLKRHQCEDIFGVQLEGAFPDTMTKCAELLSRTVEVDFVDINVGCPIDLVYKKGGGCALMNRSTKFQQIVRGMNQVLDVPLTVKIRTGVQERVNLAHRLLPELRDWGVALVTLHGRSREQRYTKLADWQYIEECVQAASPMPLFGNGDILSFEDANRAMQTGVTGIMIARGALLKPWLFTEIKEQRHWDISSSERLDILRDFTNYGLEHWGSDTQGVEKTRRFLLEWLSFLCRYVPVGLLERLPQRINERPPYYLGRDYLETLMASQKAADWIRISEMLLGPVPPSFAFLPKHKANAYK
Sequence of UniProt Q9NYP7 (Q9NYP7 whole entry, looked up): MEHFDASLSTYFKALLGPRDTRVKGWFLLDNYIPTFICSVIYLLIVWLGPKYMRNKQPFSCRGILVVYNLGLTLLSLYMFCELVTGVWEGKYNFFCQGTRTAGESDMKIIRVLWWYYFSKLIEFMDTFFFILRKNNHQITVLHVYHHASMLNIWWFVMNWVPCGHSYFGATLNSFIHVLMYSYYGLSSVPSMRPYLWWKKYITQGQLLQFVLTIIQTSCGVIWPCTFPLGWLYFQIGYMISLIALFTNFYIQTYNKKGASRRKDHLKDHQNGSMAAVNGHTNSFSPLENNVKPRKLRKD
Sequence of UniProt Q16850 (Q16850 whole entry, looked up): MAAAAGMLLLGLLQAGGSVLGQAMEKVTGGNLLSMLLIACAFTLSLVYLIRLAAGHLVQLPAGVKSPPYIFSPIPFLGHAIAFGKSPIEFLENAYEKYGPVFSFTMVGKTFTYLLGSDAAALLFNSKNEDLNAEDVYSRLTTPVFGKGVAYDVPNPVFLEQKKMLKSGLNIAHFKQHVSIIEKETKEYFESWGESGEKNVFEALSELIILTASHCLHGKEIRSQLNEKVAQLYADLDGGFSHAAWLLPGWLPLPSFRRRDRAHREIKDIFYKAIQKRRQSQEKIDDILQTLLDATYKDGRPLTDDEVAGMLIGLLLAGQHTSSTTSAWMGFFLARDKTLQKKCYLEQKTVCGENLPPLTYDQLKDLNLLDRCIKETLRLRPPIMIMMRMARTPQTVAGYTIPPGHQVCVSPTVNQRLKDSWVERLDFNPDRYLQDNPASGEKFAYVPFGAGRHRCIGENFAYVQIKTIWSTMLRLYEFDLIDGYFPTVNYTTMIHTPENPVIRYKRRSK

Row | Target | log2 fold change [1] | log2 fold change (volasertib) | log2 fold change [2] | log2 fold change (epoxomicin) | log2 fold change [3] | log2 fold change [4] | log2 fold change [5] | log2 fold change (rosiglitazone) | log2 fold change [6] | log2 fold change [7] | log2 fold change (saracatinib) | log2 fold change (sotrastaurin) | log2 fold change (alvocidib) | log2 fold change (Tubastatin A) | log2 fold change [8] | log2 fold change (defactinib) | log2 fold change (rucaparib) | log2 fold change [9] | log2 fold change (encorafenib) | log2 fold change [10]
1 | CYP51A1 (UniProt Q16850) | 0.019 | 0.132 | 0.052 | -0.061 | 0.058 | 0.015 | 0.015 | -0.056 | 0.072 | -0.331 (active) | -0.072 | -0.029 | 0.027 | -0.024 | 0.065 | 0 | 0.162 | 0.212 | 0.029 | -0.135
2 | CYBA (UniProt P13498) | -0.091 | -0.125 | -0.026 | 0.037 | 0.047 | 0.074 | -0.02 | 0.058 | -0.064 | -0.04 | 0.067 | 0.033 | -0.031 | -0.02 | 0.01 | 0.014 | -0.035 | -0.013 | 0.031 | 0.008
3 | DDX5 (UniProt P17844) | -0.426 (active) | -0.589 (active) | 0.103 | 0.149 | -0.115 | -0.083 | 0.101 | 0.066 | 0.018 | 0.019 | -0.055 | -0.206 | -0.07 | 0.041 | 0.025 | -0.206 | -0.075 | -0.021 | 0.14 | -0.085
4 | DUS3L (UniProt Q96G46) | -0.162 | -0.331 (active) | 0.017 | 0.087 | 0.004 | 0.02 | 0.028 | 0.007 | 0.021 | -0.04 | 0.02 | -0.155 | -0.037 | -0.028 | 0.022 | -0.148 | 0.204 | -0.033 | 0.016 | 0.003
5 | DBR1 (UniProt Q9UK59) | 0.037 | 0 | 0.008 | -0.018 | -0.017 | 0.015 | -0.019 | -0.002 | -0.034 | 0.015 | 0.048 | 0.019 | -0.002 | -0.012 | -0.033 | -0.012 | -0.007 | -0.004 | -0.012 | -0.011
6 | DDOST (UniProt P39656) | 0.006 | -0.102 | -0.014 | -0.014 | 0.015 | 0.052 | -0.031 | -0.007 | 0.019 | 0.089 | -0.015 | -0.03 | 0.013 | 0.021 | 0.008 | 0.042 | -0.029 | -0.005 | 0.059 | -0.002
7 | ELOVL5 isoform 2 (UniProt Q9NYP7) | -0.227 | -0.164 | 0.026 | -0.034 | 0.049 | -0.206 | 0.021 | 0.122 | -0.044 | -0.691 (active) | -0.037 | -0.084 | -0.021 | -0.085 | -0.032 | -0.016 | -0.026 | -0.135 | 0.132 | -0.048
8 | DDX4 (UniProt Q9NQI0) | 0.139 | -0.006 | 0.067 | -0.113 | -0.223 | 0.047 | -0.414 | 0.097 | 0.025 | -0.844 | -0.342 | 0.209 | 0.206 | 0.102 | -0.097 | 0.11 | 0.543 | -0.095 | 0.121 | 0.067
